Assay results: PubChem BioAssay AID493098 (Sanford-Burnham Center for Chemical Genomics, 2011)
Among all 340,000 compounds or so, about 1,700 (0.5%) were called active. This is one part of a sample in which actives are shown more often than they occur. Values without a mark were called inactive.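 Rule for the calls: active = compounds whose inhibition of the agonist-driven luminescence signal at 20 µM reaches about 50% (limit read from the data); inactive = the rest.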

Biological target: C-C chemokine receptor type 6 (Homo sapiens) (UniProt P51684)
Sequence (P51684 whole entry, looked up): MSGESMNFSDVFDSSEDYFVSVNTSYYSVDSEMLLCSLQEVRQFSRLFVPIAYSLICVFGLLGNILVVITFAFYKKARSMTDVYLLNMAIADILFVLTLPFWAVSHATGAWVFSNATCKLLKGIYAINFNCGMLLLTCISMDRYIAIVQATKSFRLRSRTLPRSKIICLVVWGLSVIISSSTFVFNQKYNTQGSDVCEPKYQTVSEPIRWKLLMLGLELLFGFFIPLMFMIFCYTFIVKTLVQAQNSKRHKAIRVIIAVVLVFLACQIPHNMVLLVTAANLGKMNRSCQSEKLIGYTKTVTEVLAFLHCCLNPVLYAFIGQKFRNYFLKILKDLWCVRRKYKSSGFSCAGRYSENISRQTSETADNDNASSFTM
Assay: CCR6 receptor antagonists, primary screen, cell-based, CHO-K1, luminescence, beta-arrestin, uHTS (AID 493098);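 note: cells stimulated with CCL20 at 14 nM final; plate controls were DMSO with CCL20 for no effect and DMSO without agonist for full effect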
Details: CHO-K1 CCR6 PathHunter beta-arrestin, CCL20-stimulated, at 20 µM, stronger effect = higher value

Compound | inhibition
O=C(COc1ncnc2ccccc12)NC(=O)NCc1ccccc1 | 3.38%
C#CCOc1ccc(/C=C2/C(=O)NN(c3ccccc3)C2=O)cc1OC | 12%
Cc1c(NC(=O)CSc2nnc(-c3cccnc3)n2N)c(=O)n(-c2ccccc2)n1C | 5.23%
CC1=C/C(=N\OS(=O)(=O)c2ccccc2)C=CC1=O | 80.3% (active)
NC(=O)C1(Nc2ccc([N+](=O)[O-])cc2)CCCC1 | 4.74%
CC(c1ccco1)N(C(=O)Nc1ccccc1)C1CCCCC1 (configuration not stated) | 3.12%
CC(=O)c1sc(N/N=C\c2ccc(C)cc2)nc1C | 20.1%
Cc1cccc(NC(=O)Cc2ccc(Br)cc2)n1 | 13.2%
CC1(C)CC2CC(C)(CN2c2ncnc3ccc(Br)cc23)C1 (configuration not stated) | 10.7%
COC(=O)c1ccc(NC(=O)CSc2nncc3ccc(OC)c(OC)c23)cc1 | -2.84%
COCCn1c(SCC(=O)Nc2ccccc2F)nc2c(c1=O)SCC2 | -9.89%
Cc1cccc(CS(=O)(=O)c2ncc(Cl)c(C(=O)Nc3ccc(F)cc3)n2)c1 | 79.4% (active)
CCC(=C/c1sc2ccc3ccccc3c2[n+]1C)/C=C1\Sc2ccc3ccccc3c2N1C | 66.6% (active)
CN(C(=O)CSc1nnc(Nc2ccccc2)s1)C1CCS(=O)(=O)C1 (configuration not stated) | 4%
COc1cccc(CN2CCN(Cc3ccc4cccc(F)c4n3)CC2CCO)c1 (configuration not stated) | 11.8%
COc1ccc(F)cc1C(=O)COC(=O)c1n[nH]c(=O)c2ccccc12 | 24.8%
COC(=O)c1ccc(-c2noc(CN(Cc3ccccn3)CC3CCCO3)n2)cc1 (configuration not stated) | 5.23%
CCOc1ccc(S(=O)(=O)N2CCCCC2)cc1NC(=O)CN1CCCC1c1cccs1 (configuration not stated) | 13.2%
O=[N+]([O-])c1c(NCCO)cc(Sc2nc3ccccc3s2)c2nonc12 | 114% (active)
Cc1nc2nc(C)c(NS(=O)(=O)c3ccc(C(C)(C)C)cc3)c(=O)n2[nH]1 | 6.13%
COc1ccccc1C1SCCN1C(=O)c1ccc([N+](=O)[O-])cc1 (configuration not stated) | -4.39%
O=C(Nc1cccc([N+](=O)[O-])c1)Nn1cnnc1 | 12.5%
COc1ccc(NC(=O)CCCC(=O)c2ccccc2)cc1 | -6.21%

Compound | inhibition
O=C(COC(=O)c1cc(S(=O)(=O)N2CCOCC2)ccc1Cl)NCCc1ccccc1 | 9.32%
CN1CCN(/N=C2/C(=O)Nc3ccc([N+](=O)[O-])cc32)CC1 | 7.16%
O=C(N/N=C/c1cc([N+](=O)[O-])ccc1O)/C(=C\c1cccs1)NC(=O)c1ccccc1 | 34.4%
CCOC(=O)c1c(C)[nH]c(C)c1S(=O)(=O)NCCCc1ccco1 | 0.21%
O=C(CSc1ccc2nnc(-c3ccccc3)n2n1)N1CCCc2ccccc21 | -9.56%
Cc1c(NC(=O)CSc2nnnn2-c2ccc(C(=O)O)cc2)c(=O)n(-c2ccccc2)n1C | 10.9%
COc1ccc(C(=O)NCc2ccccc2C)cc1S(=O)(=O)NC1CCCC1 | 2.68%
Cc1cc(NC(=O)CCC(=O)N(Cc2ccccc2)C(C(=O)NC2CCCC2)c2ccc(C)o2)no1 (configuration not stated) | 7.11%
COc1ccc(C(C#N)(CC(=O)O)c2cnccn2)cc1OC (configuration not stated) | 14.6%
O=C(NC(=S)Nc1ncccn1)c1ccccc1Br | 1.75%
Cc1ccccc1CSCCNC(=O)c1ccc(N(C)S(=O)(=O)c2ccccc2)cc1 | 32.2%
CN(CC(=O)O)C(=O)c1ccccc1 | -10.2%
COc1cc(/C=C2/C(=O)NN(c3ccc(F)cc3)C2=O)cc([N+](=O)[O-])c1O | 51.9% (active)
COc1ccc(C(=O)NC(=S)NNC(=O)CCc2ccccc2)cc1 | 63.5% (active)
CCc1nnc(NC(=O)C2CCN(C(=O)c3ccccc3C)CC2)s1 | 1.37%
Cc1c(NC(=O)CSc2cccc3cccnc23)c(=O)n(-c2ccccc2)n1C | 59.7% (active)
CC1CCCC(NC(=O)CSc2nccn2C)C1C (configuration not stated) | 7.72%
CC1CN(C(=O)COC(=O)c2cccc(NS(=O)(=O)c3ccccc3)c2)CC(C)O1 (configuration not stated) | -4.23%
Cc1csc(NC(=S)Nc2cccc(Cl)c2)n1 | 60% (active)
COc1ccc(OC(C)C(=O)Nc2cccnc2)cc1 (configuration not stated) | 9.87%
Nc1nnnn1/N=C/c1cc([N+](=O)[O-])ccc1O | 23.1%
O=C(Cc1c(Cl)cccc1Cl)NC1CC1 | -1.28%
N#CCCn1cnc2ccccc21 | 8.21%

Compound | inhibition
Cc1ccc(S(=O)(=O)NCc2ccc(C(=O)NC3CCC(C)CC3)cc2)cc1 (configuration not stated) | 19.3%
Cc1ccc(OS(=O)Nc2cccc3nccnc23)cc1 (configuration not stated) | 55.4% (active)
Cc1ccc(-n2c(O)c(C=Nc3ccc(S(=O)(=O)Nc4ncccn4)cc3)c3ccccc3c2=O)cc1C | 13.7%
CCOC(=O)c1cnc(Nc2nc3ccccc3o2)nc1CSC(=S)N1CCCCC1 | 66.8% (active)
O=S(=O)(Nc1ncccn1)c1ccc(NS(=O)(=O)c2cccc(Cl)c2Cl)cc1 | 9.31%
c1nc(COc2nsnc2N2CCOCC2)cs1 | -2.16%
O=C(CC1OC(=O)c2ccccc21)NC1CCCCC1 (configuration not stated) | 19.9%
O=C(N/N=C/c1cc(Br)c(O)c([N+](=O)[O-])c1)C(O)(c1ccccc1)c1ccccc1 | 33.5%
CC(C)(C)CN1CCNC(=O)C1CC(=O)NC1Cc2ccccc2C1 (configuration not stated) | -8.22%
Cn1ncc(N2CCN(S(=O)(=O)c3ccc(Br)cc3)CC2)c(Cl)c1=O | 6.7%
O=[N+]([O-])/C=C/c1ccc2c(ccn2Cc2ccccc2)c1 | 91.2% (active)
CCN1CCN(C(=O)CSc2ccc(C)cc2)CC1 | 6.4%
CN(O)C(=S)c1ccccc1 | 95.7% (active)
COc1ccc2oc(=O)cc(-c3cc4ccccc4o3)c2c1 | 10.7%
O=C1C(Cl)=C(Oc2ccccc2)C(=O)c2ccccc21 | 117% (active)
COC(=O)c1ccc(NC(=S)NN2CCOCC2)cc1 | 1.46%
O=C1Nc2ccc(Br)cc2/C1=N/N=C/C1=C(N2CCOCC2)C(=C\c2ccccc2)/CC1 | 55.1% (active)
Cc1cc(Cl)nc(NC(=O)Nc2cccc(Cl)c2)n1 | 16%
CC1CC2=C(CC1/C=N/NC(N)=S)C(C)(C)CCC2 (configuration not stated) | 76.2% (active)
O=[N+]([O-])c1ccc(O)c(/C=N/Nc2ccccc2[N+](=O)[O-])c1 | 55.9% (active)
O=C(NC1CC1)C(Cc1ccccc1)NS(=O)(=O)c1ccccc1F (configuration not stated) | 6.69%
CCCC(C(=O)OCCN(CC)CC)(c1ccccc1)c1ccccc1 | 11.6%
COC(=O)Cc1c(-c2[nH]c3ccccc3c2CC(=O)OC)[nH]c2ccccc12 | 85.9% (active)

Compound | inhibition
C/C(N)=C(/C#N)C(=O)COC(=O)C1=NN(c2ccccc2)C(=O)CC1 | 7.03%
CCN(CC)C(=O)c1nc[nH]c1C(=O)N(C)Cc1ccccc1 | 9.33%
CC(=NNC(=S)N1CCCCCC1)c1ccccn1 | 21.3%
Cc1c(S(=O)(=O)N2CC(C)CC(C)C2)c(=O)n(C)c(=O)n1C (configuration not stated) | -1.65%
Cc1ccc(-n2ncc3c(Nc4cccc(C(=O)O)c4)ncnc32)cc1 | 9.65%
Cc1nn(C(C)CC(=O)O)c(C)c1C (configuration not stated) | -5.98%
C=CS(=O)c1sc(Cl)c(N2CCOCC2)c1[N+](=O)[O-] (configuration not stated) | 93.5% (active)
O=c1[nH]c(CN2CCN(S(=O)(=O)c3ccc4c(c3)OCCO4)CC2)nc2sc3c(c12)CCCC3 | 10.3%
CCn1nc(C)c(CN2CCN(Cc3ccc(OC)c(C)c3C)C(CCO)C2)c1C (configuration not stated) | 5.51%
CCOc1ccc(C(=O)Nc2nccs2)cc1[N+](=O)[O-] | 4.46%
O=S(=O)(c1ccc(NC(=S)NN=C(C2CC2)C2CC2)cc1)N1CCOCC1 | 15.7%
Cc1cc(Cl)c(S(=O)(=O)NCc2cccnc2)cc1OCC(N)=O | -11.7%
O=C1C=C(NS(=O)(=O)c2ccccc2)C(=O)c2ccccc21 | 29.7%
Cc1ccc2oc(=O)c3cnn(CC(=O)N(Cc4ccco4)C4CCCCC4)c3c2c1 | 20.4%
CCC(CC)c1nnc(NC(=O)C2=COCCO2)s1 | -8.69%
Cc1c(O)c(C)c2c(c1O)C(=O)C[C@@H](c1ccccc1)O2 | 14.4%
Cc1ccc(/C([O-])=C(/C(=S)NCc2ccco2)[n+]2ccccc2)cc1[N+](=O)[O-] | 14.2%
Cc1ccccc1C(=O)OC1OC(=O)C(Cl)=C1Nc1ccccc1 (configuration not stated) | 17.2%
Cc1ccc(N=Cc2c(O)n(-c3nccs3)c(=O)c3ccccc23)c(C)c1 | 17.6%
Cc1nc(C)c(-c2nnc(-c3cccc(S(=O)(=O)N(C)C)c3)o2)cc1C(=O)NN | 8.51%
C=CCn1c(N)c(C(=O)OCC(C)C)c2nc3ccccc3nc21 | 56.9% (active)
O=C(CCC1CCN(C(=O)c2cccc(Cl)c2F)CC1)Nc1ccccc1 | 20.2%
COC(=O)c1sc(-c2ccc(C(C)(C)C)cc2)cc1NC(=O)/C=C/C(=O)O | -1.25%
